From the supplement of paper PMC3334620
Over roughly 33,000 sequences, “E-score (-0.5 to 0.5)” has its median near -0.012; the highest 2% begin near 0.27. Many of the other results were omitted from the sample, so the highest values are more common in it than they were.

The sequences below were run against T1, Vhr1 (UniProt P40522) (assay: PBM E-score (8-mer binding enrichment) (E-score (-0.5 to 0.5)); higher = stronger / more preferred TF binding). Settings: protein concentration: 200 nM; construct: GST-full length.
T1 sequence: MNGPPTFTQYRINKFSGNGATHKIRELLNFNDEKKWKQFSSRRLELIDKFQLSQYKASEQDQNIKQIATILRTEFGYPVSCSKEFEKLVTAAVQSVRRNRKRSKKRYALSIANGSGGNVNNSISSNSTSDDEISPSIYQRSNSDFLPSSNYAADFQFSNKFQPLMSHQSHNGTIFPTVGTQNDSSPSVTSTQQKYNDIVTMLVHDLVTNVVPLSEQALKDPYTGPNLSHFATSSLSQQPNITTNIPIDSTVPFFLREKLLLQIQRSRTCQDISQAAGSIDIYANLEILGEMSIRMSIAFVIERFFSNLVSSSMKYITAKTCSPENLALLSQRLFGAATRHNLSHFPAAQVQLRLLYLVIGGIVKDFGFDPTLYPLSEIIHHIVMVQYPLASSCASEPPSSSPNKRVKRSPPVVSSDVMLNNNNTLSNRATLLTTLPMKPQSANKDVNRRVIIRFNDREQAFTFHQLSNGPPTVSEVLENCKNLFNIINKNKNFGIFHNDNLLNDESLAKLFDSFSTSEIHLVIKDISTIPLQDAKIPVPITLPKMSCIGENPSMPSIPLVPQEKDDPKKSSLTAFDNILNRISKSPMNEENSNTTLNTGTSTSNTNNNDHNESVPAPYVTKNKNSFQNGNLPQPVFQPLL
Description: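 Universal 'all 10-mer' protein binding microarrays (Agilent AMADID 015681) probed with GST-tagged S. cerevisiae TFs (full-length or DBD) made by in vitro transcription/translation (PURExpress), about 100-200 nM. Bound TF was detected with fluorescent anti-GST. Each ungapped 8-mer (which stands for itself and its reverse complement) is scored by the PBM enrichment score (E-score), a modified Wilcoxon-Mann-Whitney statistic from -0.5 to +0.5, computed with the Universal PBM Analysis Suite. Scale: above 0.35 generally sequence-specific binding.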

In order of falling “PBM E-score” value:
1. GAGTCAGC  0.476
2. GAGTCAGA  0.447
3. CATGATTC  0.424
4. AATGATTC  0.406
5. AATCATGT  0.389
6. CCCACCCC  0.389
7. AATCATGG  0.387
8. CCCACCCG  0.382
9. GTCGCGAC  0.379
10. CACGACTC  0.378
11. CATGATTA  0.369
12. CGCAGTCA  0.363
13. GACGACTC  0.358
14. GGCAGTCA  0.345
15. AATCATGA  0.331
16. CAGGAATC  0.313
17. CATGAATC  0.31
18. AATCATGC  0.304
19. CAACATGA  0.3
20. AACGACTC  0.292
21. CACGAATC  0.288
22. AAGTCAGC  0.281
23. CATCATGA  0.276
24. GGCGCGAC  0.275
25. AATCAGGT  0.268
26. CCCACCCA  0.263
27. AGCAGTCA  0.256
28. AATCATTC  0.251
29. GATGAATC  0.249
30. CTCGCGAC  0.242
31. CAGTCAGC  0.232
32. AATGAATC  0.23
33. CAGTCAGA  0.224
34. AATCATTA  0.222
35. CTCGATTA  0.216
36. CTTGATTC  0.214
37. CATGATCC  0.213
38. CACGACTA  0.209
39. CATCATGC  0.201
40. AATGATTG  0.199
41. TATCATGA  0.189
42. CACGACTG  0.178
43. CACTGCCG  0.173
44. ATTGATTC  0.171
45. ACCTTCTG  0.167
46. CCGCCAAC  0.163
47. GACGACTA  0.162
48. CGCGCGAC  0.162
49. CATCATGG  0.152
50. CAACATGC  0.15
51. AATCAGGG  0.133
52. CATCATAA  0.133
53. AACGAATC  0.125
54. GGCAGTAA  0.125
55. CAGTATCC  0.124
56. CAATGGTC  0.115
57. GTACTTCA  0.114
58. CCGGTCCG  0.112
59. ACCACCCC  0.112
60. CATGATAA  0.108
61. AACACCGA  0.108
62. GATCATGC  0.0952
63. CATCTATA  0.0881
64. GAGGAATC  0.0804
65. CGCAGTCC  0.0797
66. GGCAGTGA  0.0755
67. ATGTCAGC  0.072
68. CTGATCGA  0.0718
69. AATCAAGG  0.0679
70. CACGAATA  0.066
71. AAGTCAGA  0.0614
72. CTTGATTA  0.0605
73. GGCGCGAA  0.0599
74. GTCGCGAA  0.0553
75. AACGACTA  0.0488
76. CACCCGTC  0.0428
77. CAACATGG  0.0395
78. AGTCTTGC  0.0289
79. ACAGCTCC  0.0267
80. CCTAGTAC  0.0265
81. CATGGGAC  0.02
82. GGAATACA  0.0161
83. AGAGCGAC  0.0123
84. CAGGAATG  0.0121
85. ACTATAGC  0.00988
86. ACCACCCG  -0.0147
87. GCAGCTTA  -0.0202
88. GCATTGAA  -0.0212
89. AACCCCTA  -0.0392
90. GCCACCCC  -0.0413
91. GACGACGC  -0.049
92. GCACCCAA  -0.0528
93. GCTGGCGA  -0.0575
94. ATACTACG  -0.0642
95. GGCAGACA  -0.0678
96. ATGCTCAA  -0.0744
97. GGGTCAGA  -0.0746
98. AAATGAAT  -0.0848
99. TACGAGCA  -0.0868
100. TTACCTAA  -0.0877
101. ATTGCCCA  -0.113
102. AACTAGTT  -0.125
103. CAACGCTA  -0.125
104. CTGAGATA  -0.128
105. AGACCTGC  -0.147
106. TAACCTAA  -0.187
107. CTCGAGAA  -0.188
108. CTGGACCC  -0.213
109. AACGACTT  -0.216
110. GCGTCAGC  -0.256
111. AAAGGTTA  -0.357
